About 1,700 (3.3%) of roughly 52,000 compounds were called active. Rule as the data show it: active = survival mostly below about 52% (no sharp cut-off); inactive = mostly above about 56%. The entries come from a sample that favours actives as a whole.
The molecules below were run on Wild type (assay: growth inhibition of S. aureus wild type versus tarO mutant, primary screen, teichoic acid synthesis inhibitors, RN4220, OD600 (AID 463173)). Details: S. aureus RN4220 wild type/DeltatarO growth, OD600, 18 h, stronger effect = lower value, screened at 18.75 µg/mL (by protocol).

Row | SMILES | survival
1 | Cc1c(Cl)cccc1NC(=O)CSc1nc2ncccc2o1 | 1% (active)
2 | CC(=O)N1CCc2cc(S(=O)(=O)C(C)CC(=O)Nc3ccc(Br)c(C)c3)ccc21 (stereo not given) | -6% (active)
3 | Cc1cc(N2CCN(c3cccc(C(F)(F)F)c3)CC2)n2nc(-c3ccccc3)nc2n1 | 87% (inactive)
4 | O=C(C1CCN(S(=O)(=O)c2ccccc2)CC1)N1CCCCC1 | 96% (inactive)
5 | O=C1CC(c2ccc3c(c2)OCO3)CC2=C1C(c1ccncc1)Nc1ccccc1N2 (stereo not given) | 81% (inactive)
6 | Cc1ccc2cc(CN(CC3CCCO3)C(=O)C(F)(F)F)c3nnnn3c2c1C (stereo not given) | 115% (inactive)
7 | N#Cc1ccc2ccn(CC(N)=O)c2c1 | 95% (inactive)
8 | COc1ccc(C(=O)NC2CC(=O)N(c3ccc4c(c3)OCCO4)C2)cc1 (stereo not given) | 143% (inactive)
9 | COc1ccc(-c2nc(CSCC(=O)N3CCN(c4ccccc4)CC3)c(C)o2)cc1 | 53% (inactive)
10 | COc1ccc(OC)c(CNC(=O)c2ccc(-c3nc(CSc4ccccc4)c(C)o3)cc2)c1 | 129% (inactive)
11 | Cc1cccc(-c2nc(Cn3c(SCc4cccc(C(F)(F)F)c4)nc4ccncc43)c(C)o2)c1 | 81% (inactive)
12 | Cn1c(-c2cccc(Br)c2)cnc1NCc1cccc(F)c1 | 27% (inactive)
13 | Cc1ccc(Cn2c(C(=O)O)c(CNC3CCCC3)c3ccc(C)cc32)cc1 | 83% (inactive)
14 | CCOc1ccc(N(CC)S(=O)(=O)N2CCCC(C(=O)Nc3cc(Cl)ccc3C)C2)cc1 (stereo not given) | 79% (inactive)
15 | COc1ccc(NC(=O)c2cc(C)nc3c2c(C)nn3-c2cccc(Cl)c2C)c(OC)c1 | 85% (inactive)
16 | Cc1cccc(N2CCN(C(c3ccccc3)c3nnc(-c4ccccc4F)o3)CC2)c1C (stereo not given) | 43% (inactive)
17 | CCn1c2c(c(=O)n3ncc(C(=O)Nc4ccc(F)c(Cl)c4)c13)CN(Cc1ccc(OC)cc1)CC2 | -1% (active)
18 | CCN(Cc1ccccc1)c1ncnc2c1cnn2-c1ccc(F)cc1 | 55% (inactive)
19 | CCN1CCN(c2cc(C)c3cc(NC(=O)c4cc(Cl)ccc4OC)ccc3n2)CC1 | 2% (active)
20 | CCOCCc1nn2c(=O)cc(COC(=O)c3cccc(C)c3)nc2s1 | -6% (active)
21 | CCCc1nc2sc3c(N4CCCCC4)ncnc3c2c2c1CCCC2 | 13% (active)
22 | CCc1ccccc1NC(=O)CN1C(=O)COc2ccc(S(=O)(=O)Nc3ccccc3)cc21 | 64% (inactive)
23 | CCc1ccc(Nc2nnc(-c3cc4cc(OC)ccc4oc3=O)s2)cc1 | 138% (inactive)

Row | SMILES | survival
24 | COc1ccc(-c2nnc(SCC(=O)Oc3c(C)cccc3C)o2)cc1OC | 117% (inactive)
25 | COc1ccc(OCC(=O)N2CCN(C(=O)c3cccc(OC)c3)CC2)cc1 | 88% (inactive)
26 | COc1ccc(CC(=O)Nc2ccc(-c3nc4ccccc4s3)c(C)c2)cc1 | 69% (inactive)
27 | Cc1oc(-c2ccc(Cl)cc2)nc1CN1CCCC(C(=O)NCc2ccccc2)C1 (stereo not given) | 88% (inactive)
28 | O=S(=O)(c1ccc(-c2csc(=Nc3ccc(OC(F)(F)Cl)cc3)n2CCCO)cc1)N1CCCC1 | 132% (inactive)
29 | CCCCN(CC)CCCNC(=O)c1cc2c(=O)oc3ccc(C)cc3c2s1 | 97% (inactive)
30 | CCc1cc(=O)[nH]c(SCc2nc(-c3ccc(C(F)(F)F)cc3)no2)n1 | 0% (active)
31 | Cc1cccc(Cc2c(C)nc3nc(SCc4ccccc4C)nn3c2C)c1 | 87% (inactive)
32 | Cc1ccc(OCCn2c(C3CC(=O)N(Cc4ccc(F)cc4)C3)nc3ccccc32)c(C)c1 (stereo not given) | -15% (active)
33 | O=C(CSc1nc2ncccc2o1)Nc1cccc(C(F)(F)F)c1 | -3% (active)
34 | COCCNC(=O)CN1C(=O)CCn2nc(-c3cn(C)c4ccccc34)cc21 | 64% (inactive)
35 | CSc1nnc2n(-c3cccc(C)c3)c(=O)c3c4c(sc3n12)CCCC4 | 79% (inactive)
36 | Cc1nn2c3c(cnc2c1-c1ccc(Cl)cc1)C(=O)CC(c1ccc(C(C)C)cc1)C3 (stereo not given) | 78% (inactive)
37 | COC(=O)c1cc2oc3ccccc3c2n1Cc1ccccc1Cl | 60% (inactive)
38 | CCCS(=O)(=O)c1ncc(Cl)c(C(=O)N(Cc2ccccc2)Cc2ccco2)n1 | 44% (inactive)
39 | O=C(CC1(O)C(=O)N(CCc2ccccc2)c2ccc(Br)cc21)c1ccc(F)cc1 (stereo not given) | 4% (active)
40 | N#Cc1c(-n2ncnc2-c2cccc(Cl)c2)sc2c1CCCCC2 | 58% (inactive)
41 | COc1ccc(S(=O)(=O)NCCc2cn3ccsc3n2)cc1 | 82% (inactive)
42 | COc1cccc(Nc2nc3ccccc3c3nncn23)c1 | 84% (inactive)
43 | CCc1nn2c(=O)cc(COC(=O)Cc3ccccc3)nc2s1 | 59% (inactive)
44 | CCc1ccc(OCc2nc(-c3ccc(OC)c(OC)c3)no2)c(Br)c1 | 38% (inactive)
45 | COc1ccc(C2CC(=O)c3cc(-c4nc(-c5cccc(Cl)c5)cs4)c(=O)[nH]c3C2)cc1 (stereo not given) | 67% (inactive)
46 | COc1ccc(C)cc1NC(=O)CSc1nc2ccccc2nc1N1CCOCC1 | 72% (inactive)

Row | SMILES | survival
47 | CCCCCNC(=O)c1ccc2c(c1)ncn2-c1cccc(C)c1 | -3% (active)
48 | Cc1ccc(S(=O)(=O)C2(C(=O)Nc3ccc(Cl)c(C(F)(F)F)c3)CC2)cc1 | 41% (active)
49 | COc1ccc(CCNC(=O)c2ccc3nc(CCc4ccccc4)oc3c2)cc1OC | 10% (active)
50 | CCN(C(=O)C(NS(=O)(=O)c1cccc2nsnc12)c1ccccc1)c1ccccc1 (stereo not given) | 117% (inactive)
51 | CCOc1ccc(S(=O)(=O)n2nc(C)c(S(=O)(=O)N3CCCCC3)c2C)cc1 | 67% (inactive)
52 | COc1ccc(Cn2c(SCC(=O)Nc3ccc(OC)cc3)nc3ccccc32)cc1 | 85% (inactive)
53 | Cc1ccc(N2CC(NC(=O)C3CCCC3)CC2=O)cc1 (stereo not given) | 55% (inactive)
54 | CC(C)(C)c1ccc(S(=O)(=O)N2CCC(c3ccncc3)CC2)cc1 | 120% (inactive)
55 | COc1ccc(CNCc2c(C(=O)O)c(C)n(Cc3ccc(Cl)cc3)c2C)c(OC)c1 | 101% (inactive)
56 | COc1cccc(N2CCN(C(=O)CCCn3c(=O)[nH]c4ccc(Br)cc4c3=O)CC2)c1 | 53% (inactive)
57 | O=C(CCn1nc(-c2ccccc2)c2ccccc2c1=O)Nc1ccccc1 | 86% (inactive)
58 | C/C=C/C(=O)N1CCCC(c2nc(-c3cccc(OC)c3)no2)C1 (stereo not given) | 95% (inactive)
59 | CCc1cccc(NC(=O)C2CCN(S(=O)(=O)c3cccc(-c4noc(C)n4)c3)CC2)c1 | 80% (inactive)
60 | CN1CCN(C(=O)C(=O)Nc2c3c(nn2-c2ccc(F)cc2)CSC3)CC1 | 81% (inactive)
61 | O=S(=O)(c1cc(Cl)ccc1Cl)N1CCCC1 | 78% (inactive)
62 | Cc1ccccc1OCCn1c(CCNC(=O)C2CCCCC2)nc2ccccc21 | 90% (inactive)
63 | CCOc1cccc(C(=O)Nc2cc(C)c(O)c(-c3nc4ncccc4o3)c2)c1 | 84% (inactive)
64 | COc1ccc(C2=NN(C(C)=O)C(c3cn(-c4ccccc4)nc3-c3cccs3)C2)cc1 (stereo not given) | 127% (inactive)
65 | O=C(CSc1ncc2c(n1)-c1ccccc1N(Cc1ccc(F)cc1)S2(=O)=O)NCc1ccccc1 | 76% (inactive)
66 | CCOC(=O)Cn1c(=O)n(-c2ccccc2OC)c2nc(-c3ccccc3)nc(C(N)=O)c21 | -3% (active)
67 | COC(=O)c1cc(NC(=O)[C@H](CCS(C)(=O)=O)N2Cc3ccccc3C2=O)cc(C(=O)OC)c1 | 87% (inactive)
68 | Cc1cccc(CCn2c(=O)c3ccccc3n(Cc3cccc(F)c3)c2=O)c1 | 82% (inactive)
69 | COc1cc(C(=O)Nc2ccc3nc(SCc4ccccc4)sc3c2)cc(OC)c1OC | 86% (inactive)

Row | SMILES | survival
70 | CCOC(=O)c1ccc(NC(=O)CC2C(=O)N(c3ccccc3)C(=O)N2Cc2ccc(C)cc2)cc1 (stereo not given) | 58% (inactive)
71 | CCOc1ccc(CNCCSc2nnnn2C)cc1OC | 72% (inactive)
72 | CCCCN1CC(c2nc3ccccc3n2CCCCOc2cc(C)cc(C)c2)CC1=O (stereo not given) | 14% (active)
73 | Cc1ccc(S(=O)(=O)NCC(Nc2cccc(Cl)c2)c2ccccc2)cc1 (stereo not given) | 68% (inactive)
74 | Cc1cc(Br)cc2c1N(Cc1ccccc1OC(C)C)C(=O)C2=O | 26% (active)
75 | CCCNC(=O)CCCN1C(=O)CCn2nc(-c3cccn3C)cc21 | 71% (inactive)
76 | CCCCC(=O)OC1=C(C(=O)c2ccccc2)N(C)S(=O)(=O)c2ccccc21 | 108% (inactive)
77 | COc1cc2c(cc1OC)C(COc1ccccc1OC)N(C(=O)c1ccc(S(=O)(=O)N3CCCC3)cc1)CC2 (stereo not given) | 0% (active)
78 | COc1cccc(NS(=O)(=O)c2ccc3c(c2)N(C)C(=O)CC(=O)N3C)c1 | 78% (inactive)
79 | COc1ccc(-c2nn(C)c3sc(C(=O)NCCN(C)C)cc23)cc1OC | 82% (inactive)
80 | CC(C)NC(=O)C1CCCN(c2ncnc3c2nc2n3CCCCC2)C1 (stereo not given) | 73% (inactive)
81 | CCC(Oc1ccc(F)cc1)C(=O)Nc1nc(-c2ccc(F)cc2)ns1 (stereo not given) | -1% (active)
82 | Cc1cc(Nc2ccc(C(=O)O)c(O)c2)n2ncnc2n1 | 72% (inactive)
83 | CCOC(=O)c1nc(Nc2ccc(C(C)=O)cc2)c2ccccc2n1 | 81% (inactive)
84 | CCOc1ccc(CNC(=O)c2cc3c(=O)n(Cc4cccs4)ccc3nc2C)cc1 | 118% (inactive)
85 | CCOC(=O)CC(NC(=O)CCc1c(C)nc2cc(-c3ccccc3)nn2c1C)c1ccc(C)cc1 (stereo not given) | 128% (inactive)
86 | CCOc1cc(CNc2ccc(O)cc2)ccc1OCc1ccc(Cl)cc1 | 10% (active)
87 | COc1ccc(C(=O)NCC(c2ccc3c(c2)OCO3)N2CCN(c3ccccc3F)CC2)cc1 (stereo not given) | 77% (inactive)
88 | Cc1ccc(CSc2nc(-c3ccc(C(C)(C)C)cc3)nc3cc(=O)[nH]n23)cc1 | 113% (inactive)
89 | Cc1ccc(-c2onc(C)c2C)cc1S(=O)(=O)N1CCc2ccccc21 | 117% (inactive)
90 | Cc1cc2c(cc1S(=O)(=O)CCC(=O)N1CCCCC1C)OCC(=O)N2 (stereo not given) | 85% (inactive)
